High-throughput results from PubChem.
Ba/F3 V617F tox = lowers viability of Ba/F3 cells expressing EpoR and JAK2V617F | ATP luminescence | inhibition, % at 5.6 µM | hit rate 1.1% among 220,000;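 active = inhibition above the campaign mean plus 3 SD over all tested compounds, cut at about 24% in these data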;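 also: cytokine-independent growth of Ba/F3 cells driven by EpoR plus mutant JAK2; 0% = DMSO-treated cells and 100% = JAK inhibitor I control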
BaF3 tox = reduces parental Ba/F3 cell viability, JAK2V617F counter-screen. AID 1486. hit rate 1.1% among 220,000. CellTiter-Glo ATP luminescence. inhibition, % at 5.6 µM;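 active = inhibition above a per-campaign cutoff, the mean inhibition of all tested compounds plus 3 SD, cut at about 27% in these data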;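 also: 0% = DMSO wells and 100% = JAK Inhibitor I control wells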
KLF5 inhibitor = inhibitors of KLF5 expression; DLD-1 KLF5 promoter-luciferase reporter, luminescence; inhibition, % at 5 µM; hit rate 0.23% among 290,000;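 active = inhibition above a per-plate limit of that plate's mean compound inhibition plus 3 SD, cut at about 60% in these data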;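 also: 0% = DMSO wells and 100% = LY294002 at 200 µM; higher means less KLF5 promoter-driven luciferase light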
IEC-6 cytotox = kills IEC-6 intestinal cells in KLF5 counter-screen. IEC-6 cytotoxicity, luminescence viability. inhibition, % at 5 µM. hit rate 0.78% among 290,000. AID 1825; in the data active = inhibition above about 22%;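 also: 0% = plate median of test compound wells and 100% = cytotoxic reference compound wells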
APP transl inh = APP translation inhibition | SH-SY5Y APP 5'UTR-luciferase reporter, luminescence | inhibition, % at 2 µM | hit rate 0.82% among 190,000 | AID 1285;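 active = inhibition above a set limit, derived from the sample mean plus 3 SD, cut at about 45% in these data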
aSyn UTR inh = MLPCN primary screen, SNCA 5' untranslated region. inhibition, % (tested at 7.5 µM). hit rate 0.82% among 300,000. alpha-synuclein 5'UTR reporter, inhibitor activity; in the data active = inhibition above about 60%;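 also: H4 neuroglioblastoma cells stably carrying SNCA 5'UTR luciferase fusion; 0% = DMSO wells and 100% = positive control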
BaF3 parental 2 = counter-screen for JAK2V617F inhibitors: parental Ba/F3 viability inhibitors | CellTiter-Glo luminescence; cells kept alive by added IL-3 | inhibition, % at 5.6 µM | shares compounds with Ba/F3 V617F tox | hit rate 31% among 580;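 active = cell growth inhibition above the hit limit set in the earlier mutant JAK2 cell screen, cut at about 27% in these data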;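 also: plate controls were DMSO-treated cells for no effect and JAK Inhibitor I control wells for full effect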
JAK2V617F confrm = confirmation: loss of viability in JAK2V617F-dependent Ba/F3 cells; shares compounds with Ba/F3 V617F tox; Ba/F3 EpoR-JAK2V617F viability, CellTiter-Glo luminescence; inhibition, % at 5.6 µM; hit rate 66% among 580;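 active = mean inhibition above the hit cutoff derived in the earlier primary screen, cut at about 25% in these data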;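 also: 0% = DMSO-treated cells and 100% = JAK inhibitor I control wells; higher means lower luminescence from reduced cell ATP and viability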
* hit, by the source's call; / = not tested or not shown. Most compounds without a hit are left out; they make up all but 2.2% or so of the library.

SMILES	Ba/F3 V617F tox	BaF3 tox	KLF5 inhibitor	IEC-6 cytotox	APP transl inh	aSyn UTR inh	BaF3 parental 2	JAK2V617F confrm
O=C1Nc2ccc([N+](=O)[O-])cc2OC1CCN1CCN(c2ccccc2)CC1 (configuration not stated)	2.7	11.7	-11.3	0.3	-17.4	15.7	/	/
CC(C)CN(CC(C)C)c1nnc(NC(=O)Cn2c(=O)oc3ccccc32)s1	-2.3	3.5	1.5	5.2	-0.5	10.4	/	/
COc1ccccc1Nc1nc(N)nc(CCl)n1	-1.5	2.4	-24.5	0.2	/	-12.0	/	/
CCN(CC)S(=O)(=O)c1ccc(N/N=C/c2cccnc2)nc1	-3.0	-1.7	-4.7	1.8	/	7.6	/	/
CCCCN(CC)Cc1ccc(CNC(=O)Nc2ccc(Cl)cc2)o1	47.0*	-0.7	-7.6	17.7	-6.8	37.0	14.4	41.6*
Cc1oc2c(O)c(O)ccc2c(=O)c1-c1cnn(-c2ccccc2)c1	45.4*	-0.1	1.4	1.2	-18.3	-12.4	22.6	99.4*
CCC(c1nnnn1C(C)(C)C)N1CCN(Cc2ccccc2OC)CC1 (configuration not stated)	3.5	1.9	-21.3	0.5	8.0	12.2	/	/
COc1cccc(CC2(CO)CCN(Cc3cnc(N4CCOCC4)s3)CC2)c1	-2.8	2.2	-21.0	-1.5	2.3	0.2	/	/
CC(=O)Nc1cccc(NC(=O)CSc2ccc(-c3ccccn3)nn2)c1	-2.3	2.2	-17.8	5.5	0.2	51.9	/	/
Cc1nc(SCC(=O)Nc2cccc(Cl)c2)n[nH]1	0.9	5.0	-9.3	2.5	-3.6	-6.4	/	/
CCC(C(=O)Nc1cccc(C(F)(F)F)c1)c1ccccc1 (configuration not stated)	2.8	3.2	-20.5	-8.4	-6.7	16.8	/	/
CCn1c(NN)nc2sc3c(c2c1=O)CCC3	-5.1	3.8	-30.0	-7.8	-6.1	/	/	/
CCCCCCCOc1ccc(OC(=O)c2ccncc2)cc1	52.4*	21.8	-41.7	11.8	2.7	1.2	64.8*	92.9*
CCOCCCNC(=O)c1c(N)n(-c2ccc3c(c2)OCO3)c2nc3ccccc3nc12	35.7*	59.9*	-1.4	21.5	/	20.7	/	/
Cc1cc(Cl)n2c(nc3cc(F)c(F)cc32)c1C#N	47.6*	24.2	-0.4	13.1	87.6*	39.0	33.1*	93.2*
Cn1ncc([N+](=O)[O-])c1C(=O)Nc1ccccc1Cl	/	/	-20.1	1.1	/	-8.8	/	/
Cc1ccccc1NNC(N)=S	-1.0	3.5	-9.6	-0.4	-21.7	14.0	/	/
C=CCOc1ccc(/C(O)=C2\C(=O)C(=O)N(CCCOC)C2c2ccc(O)c(OC)c2)cc1 (configuration not stated)	-0.5	6.6	-15.3	1.2	-6.1	2.1	/	/
Cc1ccc2ncnc(Nc3cccc(C(=O)O)c3)c2c1	-0.3	-1.5	-20.4	-6.9	-9.7	-1.8	/	/
COc1cc(/C=N/N=C(N)N)ccc1OCc1ccc(Cl)cc1	35.4*	25.1	-76.9	21.9*	-180.1	38.7	34.6*	44.9*
Cc1ccc(C(=O)CSc2nc3ccccc3c(=O)[nH]2)cc1C	-1.9	0.9	-10.1	21.3	-24.5	-6.6	/	/
CCOC(=O)CNC(c1ccccc1)c1cc(Br)ccc1NC(=O)CCN1CCOCC1 (configuration not stated)	4.7	4.0	5.4	8.0	5.0	-1.4	/	/
CCCCCCCC(=O)Nc1ccc(C(=O)N/N=C/c2cccc([N+](=O)[O-])c2)cc1	0.1	2.4	-18.4	-4.9	-0.4	76.2*	/	/
CN(C)CCCN(C(=O)CCOc1ccccc1)c1nc2c(F)cccc2s1	25.2*	3.1	-1.9	-0.8	33.5	12.5	3.6	29.8*
Cc1cc(C)c(Cn2cnc(-c3ccc([N+](=O)[O-])cc3)c2)c(C)c1	5.9	1.5	15.0	4.9	3.9	45.1	/	/
SMILES	Ba/F3 V617F tox	BaF3 tox	KLF5 inhibitor	IEC-6 cytotox	APP transl inh	aSyn UTR inh	BaF3 parental 2	JAK2V617F confrm
COc1ccc(CCC(=O)Nc2cc(Cl)ccc2N2CCN(C)CC2)cc1	32.6*	1.3	-20.7	-1.8	-4.0	-16.4	-5.0	1.7
Cc1[nH]c2ccccc2c(=O)c1C(=O)/C=C/c1ccccc1	58.7*	-4.8	1.8	12.1	/	-280.5	20.0	96.1*
CC1CCC(C(C)C)C(OC(=O)Cn2c(-c3ccc(Br)cc3)[n+](C)c3ccccc32)C1 (configuration not stated)	101.1*	86.8*	-3.3	1.9	-15.2	6.8	/	/
Cc1nnc(SCC(=O)N/N=C/c2ccc(-c3ccc(C)c(Cl)c3)o2)s1	-2.5	6.0	2.7	-3.3	-19.9	-42.0	/	/
COc1ccc(/C=C2\Cc3ccccc3C2=O)cc1OC	2.1	-3.2	-7.1	7.0	/	-39.2	/	/
Cc1c(C#N)c(NC(=O)CCl)n(Cc2cccs2)c1C	36.0*	0.1	18.0	5.6	-23.3	9.2	34.8*	97.2*
COc1cc(C2C(C#N)=C(N)Oc3cc(O)ccc32)cc2c1OCO2 (configuration not stated)	-2.6	2.8	-22.4	-2.1	-5.4	-28.8	/	/
Cc1cc(NC(=O)Cc2ccccc2)c2ccccc2n1	39.1*	72.8*	-12.8	10.8	-6.2	5.3	/	/
CCCc1cc(-c2nc(N)ncc2-c2csc(C)n2)c(O)cc1OC	-3.2	2.1	-4.3	-0.2	4.7	22.7	/	/
COc1ccc(S(=O)(=O)NCCSc2ccccc2)cc1OC	0.3	2.3	-7.0	-4.2	6.4	14.8	/	/
CCOc1ccc(NC(=O)CSC(N)=O)cc1	74.5*	3.7	-33.2	-8.9	4.6	-24.2	-5.7	11.9
CC(CCc1ccccc1)NC(=O)C1CCN(c2nnc(-n3cccc3)s2)CC1 (configuration not stated)	-2.1	5.2	-23.1	5.1	-1.6	-43.8	/	/
CC1CN(Cc2cc(=O)[nH]c(C3CC3)n2)CC(C)O1 (configuration not stated)	39.9*	4.0	-36.2	9.2	1.1	2.0	-5.6	-5.3
COC(=O)C1=C(C)NC(C)=C(C(=O)OCC(C)C)C1c1ccccc1[N+](=O)[O-] (configuration not stated)	/	/	/	/	/	70.5*	/	/
O=C(NCCCCCCNC(=O)OCCO)OCCO	83.8*	5.4	9.2	5.2	-10.4	-12.7	-5.1	7.1
CC(C)(C)c1ccc(/C=N/N2CCN(c3ccccn3)CC2)cc1	-3.1	6.1	-12.8	-1.2	/	-58.0	/	/
CC1=CC(C)(C)[N+](C)(C)c2ccc(C)cc21	29.4*	42.0*	-17.8	-0.5	3.0	1.8	/	/
